Several values for one entry are separate records, joined by “and”; a condition that tells them apart may be missing. Equal entries are not always repeated. Records with an inconclusive call do not appear. Entries that show only a call come without a potency. Some structures have more than one record in an assay (separate samples or runs), and their calls can disagree. Activity calls are given as the source filed them. Unless noted, calls follow the shape of the full dose curve.
How the values were obtained:
[1] = Nuclear factor erythroid 2-related factor 2/antioxidant responsive element (Nrf2/ARE) small molecule agonists: qHTS cell viability counter screen in human keratinocytes (AID 1919968; active = well fitted cell-killing curve with a large enough effect in the repeat runs; also: nearly all actives have a fitted effect of over 55% in size; also: potency is read from the fitted curve at half-maximal effect)
Procedure, shortened: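 Parallel cytotoxicity read: KeratinoSens HaCaT cells, compound treatment 23 h, viability by CellTiter-Fluor fluorescence 1 h post-reagent.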

[2] = Nuclear factor erythroid 2-related factor 2/antioxidant responsive element (Nrf2/ARE) small molecule agonists: luciferase reporter gene qHTS assay in human keratinocytes (AID 1919969); also: nearly all actives have a fitted effect of over 35% in size; also: potency is read from the fitted curve at half-maximal effect
[3] = target: Gonadotropin-releasing hormone receptor (Homo sapiens) (UniProt P30968); assay: Human gonadotropin-releasing hormone receptor (GnRHR) small molecule agonists, calcium flux assay in GnRHR-HEK293 cells (AID 1920063); also: nearly all actives have a fitted effect of over 35% in size
Procedure, shortened: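 Calcium flux, agonist mode, human GnRHR stably integrated in HEK293; dye 1 h at 37 C before compound; Ex/Em=480/540 kinetic read, 3 min; 15 concentrations, triplicate.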

[4] = G protein-coupled receptor (GPCR) small molecule agonists, calcium flux assay: HEK293 wild type cell line counter screen (AID 1920065)
Procedure, shortened: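 Non-specific calcium responders were flagged by adding DMSO-dissolved compounds to dye-loaded cells and reading 480/540 nm fluorescence each second for 3 min; ATP served as positive control.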

[5] = p53 small molecule agonists, cell-based qHTS assay with human liver microsomes (AID 1963577)
Procedure, shortened: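 p53RE-bla cells, 4,000/well, compound added after 5 h, with human liver microsomes 0.5 mg/mL and NADPH 0.5 mg/mL final; 16 h at 37 C, then LiveBLAzer 2 h RT, fluorescence.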

[6] = p53 small molecule agonists, cell-based qHTS assay with rat liver microsomes (AID 1963578)
Procedure, shortened: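 p53RE-bla cells, 4,000/well, pre-incubated 5 h, then given compounds plus rat liver microsomes (0.5 mg/mL final) and NADPH (0.5 mg/mL final). Incubation 16 h at 37 C; beta-lactamase reporter read by LiveBLAzer fluorescence after 2 h at room temperature.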

[7] = p53 small molecule agonists, cell-based qHTS assay with human liver microsomes: qHTS cell viability counter screen (AID 1963579); also: nearly all actives have a fitted effect of over 45% in size; also: potency is read from the fitted curve at half-maximal effect
Procedure, shortened: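 p53RE-bla cells, 4,000/well, dosed 5 hours after plating, with human liver microsomes (0.5 mg/mL final) plus NADPH (0.5 mg/mL final), 16 hours at 37 C. Viability read as CellTiter-Glo luminescence after 30 min at room temperature.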

[8] = p53 small molecule agonists, cell-based qHTS assay with rat liver microsomes: qHTS cell viability counter screen (AID 1963580); also: nearly all actives have a fitted effect of over 45% in size
Procedure, shortened: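 After the beta-lactamase ratio was read, CellTiter-Glo was added to the same wells and luminescence measured at 30 min; cells had been treated 16 h at 37 C with compounds, rat liver microsomes and NADPH (0.5 mg/mL final each).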

[9] = p53 small molecule agonists, cell-based qHTS assay: qHTS cell viability counter screen (AID 1963581); also: nearly all actives have a fitted effect of over 45% in size; also: potency is read from the fitted curve at half-maximal effect
Procedure, shortened: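 Multiplexed with the reporter read, a CellTiter-Glo step (30 min, room temperature) gauges ATP-based viability of HCT-116 p53RE-bla cells after 16 h compound incubation at 37 C.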

[10] = p53 small molecule agonists, cell-based qHTS assay (AID 1963582; active = well fitted activation curve with a large enough effect in the signal ratio in the repeat runs, not every such curve was filed as active; the % refers to the signal ratio)
Procedure, shortened: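 Beta-lactamase reporter cells (p53RE-bla) treated with compounds for 16 h at 37 C; FRET substrate, 2 h, room temperature; fluorescence intensity.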

[11] = target: 5-hydroxytryptamine receptor 2A (Homo sapiens) (UniProt P28223); assay: 5-hydroxytryptamine receptor 2A (HTR2A) small molecule antagonists, cell-based qHTS assay (AID 1963586); also: nearly all actives have a fitted effect of over 45% in size
Procedure, shortened: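 CHO cells stably expressing human HTR2A were plated for 18 h at 37 C, then loaded with calcium dye for 1 h. Compounds were preincubated 5 min at room temperature before DOI (4 nM solution) was added. Kinetic fluorescence was read for 3 min.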

[12] = target: 5-hydroxytryptamine receptor 2A (Homo sapiens) (UniProt P28223); assay: 5-hydroxytryptamine receptor 2A (HTR2A) small molecule agonists, cell-based qHTS assay (AID 1963587); also: nearly all actives have a fitted effect of over 30% in size; also: potency is read from the fitted curve at half-maximal effect
Procedure, shortened: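 CHO cells stably expressing human HTR2A, plated 18 h, loaded with calcium dye 1 h at 37 C. Agonist mode: compounds added and intracellular calcium fluorescence recorded kinetically for 2 min at 1 sec intervals.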

[13] = target: Muscarinic acetylcholine receptor M1 (Homo sapiens) (UniProt P11229); assay: Cholinergic receptor muscarinic 1 (CHRM1) small molecule agonists, cell-based qHTS assay (AID 1963589); also: nearly all actives have a fitted effect of over 35% in size
Procedure, shortened: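 qHTS, 15-point titration, 3 independent runs: compounds pin-transferred onto dye-loaded CHRM1-CHO cells (human M1), calcium fluorescence followed every second to detect agonism.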

[14] = cAMP Responsive Elements (CRE) small molecule agonists, cell-based qHTS assay (AID 1963590)
Procedure, shortened: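 Quantitative HTS for CRE agonists: HEK 293T CRE-bla cells, overnight plating, 3 h compound incubation at 37 C/5% CO2, then 2 h room-temperature LiveBLAzer B/G FRET substrate loading.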

[15] = cAMP Responsive Elements (CRE) small molecule antagonists, cell-based qHTS assay (AID 1963591; active = well fitted inhibition curve with a large enough effect in the signal ratio in the repeat runs, not every such curve was filed as active; the % refers to the signal ratio)
Procedure, shortened: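 Fluorescence intensity from cleaved LiveBLAzer B/G substrate (2 h, room temperature) quantified CRE-bla activity in HEK 293T cells exposed 3 h to compound with 0.25 uM final NKH477.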

[16] = target: Beta-2 adrenergic receptor (Homo sapiens) (UniProt P07550); assay: Adrenergic beta2 receptor (ADRB2) small molecule antagonists, cell-based qHTS assay (AID 1963592); also: series mostly up to about 92 µM; nearly all actives have a fitted effect of over 50% in size
Procedure, shortened: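 Assay format: CHO-ADRB2 cells, 18-20hr seeding at 37C/5% CO2, then compound plus 1nM isoproterenol agonist mix for 0.5hr RT. Homogeneous time-resolved fluorescence cAMP detection after 1hr, expressed as 665/615 nm ratio.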

[17] = target: D(2) dopamine receptor (Homo sapiens) (UniProt P14416); assay: Dopamine D2 receptor (DRD2) small molecule agonists, cell-based qHTS assay (AID 1963594); also: nearly all actives have a fitted effect of over 35% in size
Procedure, shortened: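 HEK293 cells stably expressing human DRD2, pre-treated with PDE inhibitor Ro20-1724 (0.1 mM final) and compound 10 min at room temperature, then stimulated with NKH477 (200nM […]) for 30 min. cAMP read by HTRF (665/620 nm).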

[18] = target: D(2) dopamine receptor (Homo sapiens) (UniProt P14416); assay: Dopamine D2 receptor (DRD2) small molecule antagonists, cell-based qHTS assay (AID 1963595; active = well fitted inhibition curve with a large enough effect in the signal ratio in the repeat runs, with a control signal flat; the % refers to the signal ratio)
Procedure, shortened: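 Readout: HTRF cAMP, cAMP-d2 competing with cellular cAMP for anti-cAMP cryptate, read after 1 h. Cells: DRD2-HEK293. Conditions: 0.1 mM Ro20-1724, 12 nM quinpirole, 200 nM NKH477, 30 min RT.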

[19] = target: Muscarinic acetylcholine receptor M1 (Homo sapiens) (UniProt P11229); assay: Cholinergic receptor muscarinic 1 (CHRM1) small molecule antagonists, cell-based qHTS assay (AID 1963588); also: nearly all actives have a fitted effect of over 40% in size
Procedure, shortened: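 Compounds were tested at 15 concentrations in three independent runs. Dye-loaded CHRM1-CHO cells were exposed 5 min at room temperature before stimulation by acetylcholine added at 50nM. Intracellular calcium was read kinetically on FDSS for 3 min.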

[20] = target: Beta-2 adrenergic receptor (Homo sapiens) (UniProt P07550); assay: Adrenergic beta2 receptor (ADRB2) small molecule agonists, cell-based qHTS assay (AID 1963593);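 also: CHO cells stably overexpressing human ADRB2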
Procedure, shortened: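 CHO cells stably over-expressing ADRB2 were plated overnight at 37C, then dosed with compounds plus a stimulation mix containing 100uM IBMX and 25uM Ro-20-1724 for 0.5hr at room temperature. cAMP was measured by HTRF competition, 1hr.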

Sequence of Beta-2 adrenergic receptor (Homo sapiens) (P07550 whole entry, looked up): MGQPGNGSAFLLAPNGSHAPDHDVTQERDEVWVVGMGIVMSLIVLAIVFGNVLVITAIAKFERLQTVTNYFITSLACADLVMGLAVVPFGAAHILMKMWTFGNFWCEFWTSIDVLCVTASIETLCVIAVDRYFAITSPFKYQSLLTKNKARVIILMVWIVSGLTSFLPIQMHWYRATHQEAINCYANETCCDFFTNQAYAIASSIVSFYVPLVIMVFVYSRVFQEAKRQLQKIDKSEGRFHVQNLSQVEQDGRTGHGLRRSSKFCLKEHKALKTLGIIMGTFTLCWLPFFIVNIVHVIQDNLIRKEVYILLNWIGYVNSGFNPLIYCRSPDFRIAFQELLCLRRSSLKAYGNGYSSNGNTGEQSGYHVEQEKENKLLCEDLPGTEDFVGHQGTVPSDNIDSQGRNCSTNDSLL
Sequence of Gonadotropin-releasing hormone receptor (Homo sapiens) (P30968 whole entry, looked up): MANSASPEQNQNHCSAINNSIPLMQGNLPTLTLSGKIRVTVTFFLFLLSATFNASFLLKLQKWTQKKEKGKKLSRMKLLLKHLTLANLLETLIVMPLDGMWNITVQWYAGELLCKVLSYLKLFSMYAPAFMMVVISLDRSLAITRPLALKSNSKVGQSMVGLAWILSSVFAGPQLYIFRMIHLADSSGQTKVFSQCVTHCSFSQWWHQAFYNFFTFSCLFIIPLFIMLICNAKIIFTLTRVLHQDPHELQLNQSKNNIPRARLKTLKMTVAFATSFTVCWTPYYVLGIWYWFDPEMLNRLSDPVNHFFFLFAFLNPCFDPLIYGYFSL
Sequence of 5-hydroxytryptamine receptor 2A (Homo sapiens) (P28223 whole entry, looked up): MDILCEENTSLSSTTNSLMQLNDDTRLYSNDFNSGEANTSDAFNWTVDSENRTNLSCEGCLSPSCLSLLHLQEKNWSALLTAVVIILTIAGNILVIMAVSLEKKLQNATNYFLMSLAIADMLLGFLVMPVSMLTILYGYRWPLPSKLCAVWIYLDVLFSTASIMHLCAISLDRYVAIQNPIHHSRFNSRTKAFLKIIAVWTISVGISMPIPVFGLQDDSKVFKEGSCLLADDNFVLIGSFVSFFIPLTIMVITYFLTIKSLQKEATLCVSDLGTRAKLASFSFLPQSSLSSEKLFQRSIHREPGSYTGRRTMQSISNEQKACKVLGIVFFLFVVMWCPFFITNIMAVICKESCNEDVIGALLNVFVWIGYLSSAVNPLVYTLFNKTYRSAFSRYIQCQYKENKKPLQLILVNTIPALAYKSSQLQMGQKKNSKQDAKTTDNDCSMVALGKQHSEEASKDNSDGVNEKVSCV
Sequence of Muscarinic acetylcholine receptor M1 (Homo sapiens) (P11229 whole entry, looked up): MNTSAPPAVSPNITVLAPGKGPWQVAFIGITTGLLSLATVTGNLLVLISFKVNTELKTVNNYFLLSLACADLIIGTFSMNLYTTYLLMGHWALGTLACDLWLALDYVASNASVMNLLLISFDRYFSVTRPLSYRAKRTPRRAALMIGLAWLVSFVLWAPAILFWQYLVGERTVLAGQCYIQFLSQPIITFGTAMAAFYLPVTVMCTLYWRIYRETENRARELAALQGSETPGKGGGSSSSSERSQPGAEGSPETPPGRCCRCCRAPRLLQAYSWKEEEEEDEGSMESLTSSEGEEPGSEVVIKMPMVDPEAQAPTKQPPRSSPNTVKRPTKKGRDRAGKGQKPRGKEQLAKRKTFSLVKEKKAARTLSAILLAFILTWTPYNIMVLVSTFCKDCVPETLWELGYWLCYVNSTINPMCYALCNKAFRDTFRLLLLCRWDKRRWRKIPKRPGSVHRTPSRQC
Sequence of D(2) dopamine receptor (Homo sapiens) (P14416 whole entry, looked up): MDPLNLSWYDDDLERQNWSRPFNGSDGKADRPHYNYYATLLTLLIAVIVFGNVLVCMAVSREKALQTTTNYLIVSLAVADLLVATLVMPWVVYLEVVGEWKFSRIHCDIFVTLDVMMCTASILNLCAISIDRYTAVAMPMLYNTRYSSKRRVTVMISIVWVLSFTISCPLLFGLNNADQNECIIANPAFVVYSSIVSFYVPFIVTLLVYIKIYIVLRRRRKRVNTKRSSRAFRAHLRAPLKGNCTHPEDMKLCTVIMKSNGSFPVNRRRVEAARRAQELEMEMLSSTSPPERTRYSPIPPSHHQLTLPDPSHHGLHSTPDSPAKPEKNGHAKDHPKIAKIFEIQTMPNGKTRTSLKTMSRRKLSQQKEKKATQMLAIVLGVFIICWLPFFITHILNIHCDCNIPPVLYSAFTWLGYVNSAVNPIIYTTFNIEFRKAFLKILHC

Compound	Potency [1]	Potency [2]	Potency [3]	Potency [4]	Potency [5]	Potency [6]	Potency [7]	Potency [8]	Potency [9]	Potency [10]	Potency [11]	Potency [12]	Potency [13]	Potency [14]	Potency [15]	Potency [16]	Potency [17]	Potency [18]	Potency [19]	Potency [20]
C=C(C)C(=O)Nc1ccc(Cl)c(Cl)c1	inactive	55 µM (active) and 43.1 µM (active)	inactive	inactive	inactive	inactive	inactive	inactive	inactive	inactive	inactive	inactive	inactive	inactive	inactive	inactive	inactive	inactive	–	–
CCC(=O)O	inactive	inactive	inactive	inactive	inactive	inactive	inactive	inactive	inactive	inactive	inactive	inactive	inactive	inactive	inactive	inactive	inactive	inactive	inactive	inactive
O=C(O)CCCCCCCCC(=O)O	inactive	inactive	inactive	inactive	inactive	inactive	inactive	inactive	inactive	inactive	inactive	inactive	inactive	inactive	inactive	inactive	inactive	inactive	inactive	–
O=C(Oc1ccccc1)c1ccccc1O	inactive	inactive and 68.6 µM (active)	inactive	–	–	–	inactive and 40.8 µM (active)	inactive	inactive	–	inactive	–	inactive	inactive	inactive	inactive	inactive	inactive	–	inactive
C[C@](N)(Cc1ccc(O)c(O)c1)C(=O)O	inactive	inactive	inactive	inactive	inactive	inactive	inactive	inactive	inactive	inactive	–	–	–	inactive	inactive	inactive	inactive	inactive	–	–
CCCCCCCCCCCCCCCO	inactive	54.9 µM (active) and inactive	inactive	inactive	inactive	inactive	inactive	inactive	inactive	inactive	inactive	inactive	inactive	inactive	–	inactive	inactive	inactive	inactive	–
CC(C)(CO)CO	inactive	inactive	inactive	inactive	inactive	inactive	inactive	inactive	inactive	inactive	inactive	inactive	inactive	inactive	inactive	inactive	–	inactive	inactive	–
CC(=O)OCCOC(C)=O	inactive	inactive	inactive	inactive	inactive	inactive	inactive	inactive	inactive	inactive	inactive	inactive	inactive	inactive	inactive	inactive	inactive	inactive	inactive	inactive
CCOCCOCCO	inactive	inactive	inactive	inactive	–	inactive	inactive	inactive	inactive	inactive	inactive	inactive	inactive	inactive	inactive	inactive	inactive	inactive	inactive	–
O=C(O)c1ccccc1	inactive	inactive	inactive	inactive	–	–	inactive	inactive	inactive	inactive	–	–	–	–	–	inactive	inactive	inactive	–	inactive
CCCCCCCCCCCCCCCCO	inactive	inactive	inactive	inactive	–	–	inactive	inactive	inactive	–	inactive	inactive	inactive	inactive	inactive	inactive	inactive	inactive	inactive	inactive
CCCCCCCCCCCCCC(=O)O	inactive	inactive	inactive	inactive	–	inactive	inactive	–	inactive	inactive	inactive	inactive	–	inactive	inactive	inactive	inactive	inactive	inactive	inactive
Nc1ccccc1[N+](=O)[O-]	inactive	inactive	–	inactive	inactive	inactive	inactive	inactive	inactive	inactive	inactive	inactive	inactive	inactive	inactive	inactive	inactive	inactive	inactive	inactive
Cc1ccc2c(n1)Oc1ccc(C(C)C(=O)OCC(=O)N(C)C)cc1C2 (configuration not stated)	inactive	inactive	inactive	inactive	inactive	inactive	inactive	inactive	–	inactive	inactive	inactive	inactive	inactive	inactive	inactive	inactive	inactive	inactive	inactive
C#CC1(O)CC[C@H]2[C@@H]3CCC4=CCCC[C@@H]4[C@H]3CC[C@@]21C (some centres not stated)	27.3 µM (active) and inactive	inactive	–	inactive	inactive	inactive	inactive	inactive	40.8 µM (active) and inactive	inactive	inactive	54.9 µM (active) and inactive	inactive	inactive	inactive	inactive	inactive	inactive	inactive	inactive
CC1COC(=O)O1 (configuration not stated)	inactive	inactive	–	inactive	inactive	inactive	inactive	inactive	inactive	inactive	inactive	inactive	inactive	inactive	inactive	inactive	inactive	inactive	inactive	inactive
